Measured values: PubChem BioAssay (EPA / NIEHS)
Results filed as inconclusive are left out. Calls of active or inactive are those of the source. The calls were made as follows, unless noted: active = hit-call score of the fitted dose curve at least 0.9, where 1 is the maximum; inactive = score below 0.9.

Experiments:
[1] = read-out: Interleukin-8 (IL8), CXCL8 (gene 3576); test: BSK_3C_IL8: BioMAP Diversity Plus: 3C Assay for Interleukin-8 (IL8) Biomarker Activity (AID 2283020); conditions: primary human endothelial cells (HUVEC); actives raise or lower the signal
In short: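 ELISA read-out of IL-8 from human umbilical vein endothelium, measured 24 h after chemical dosing. Activity is expressed relative to DMSO negative control, with both increases and decreases fitted.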

[2] = read-out: Monokine induced gamma interferon (MIG), CXCL9 (gene 4283); test: BSK_3C_MIG: BioMAP Diversity Plus: 3C Assay for Monokine induced gamma interferon (MIG) Biomarker Activity (AID 2283021); conditions: primary human endothelial cells (HUVEC); actives raise or lower the signal;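 as to AC50: MIG protein level measured by immunoassay in the treated endothelial cultures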
In short: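 Read-out is ELISA detection of MIG on human umbilical vein endothelial cells, taken 24 h after dosing. Gain or loss of signal was scored relative to DMSO controls using bidirectional curve fitting.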

[3] = biological target: human Vitamin D Receptor (VDR), VDR (gene 7421) (UniProt P11473); test: ATG_VDR_TRANS: Attagene TRANS-FACTORIAL HepG2 Assay for human Vitamin D Receptor (VDR) (AID 2283022; active = hit-call score of the fitted dose curve at least 0.9, where 1 is the maximum)
In short: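 RT-PCR/capillary electrophoresis read-out of reporter mRNA induction in transiently transfected HepG2; 24 h dosing; chimeric NR-Gal4 (TRANS format); gain-of-signal fit against DMSO baseline.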

[4] = BSK_3C_SRB: Viability Assessment in the BioMAP Diversity Plus: 3C Assay (AID 2283023); conditions: primary human endothelial cells (HUVEC);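 also: fitted both ways against DMSO so a hit may be signal rise or drop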
In short: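 HUVEC, 24 h post-dose; 10% TCA fix, 0.1% SRB stain, A560 nm. Bidirectional curve fit vs DMSO negative control.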

[5] = read-out: Matrix Metallopeptidase 1 (MMP1), MMP1 (gene 4312); test: BSK_BE3C_MMP1: BioMAP Diversity Plus: BE3C Assay for Matrix Metallopeptidase 1 (MMP1) Biomarker Activity (AID 2283024); conditions: primary human bronchial epithelial cells; actives raise or lower the signal
In short: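 Human bronchial epithelial cells (BE3C system) exposed to compound for 24 h; MMP1 then quantified by ELISA. Activity was fitted in both directions relative to DMSO.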

[6] = read-out: Pselectin, SELP (gene 6403); test: BSK_4H_Pselectin: BioMAP Diversity Plus: 4H Assay for Pselectin Biomarker Activity (AID 2283026); conditions: primary human endothelial cells (HUVEC); actives raise or lower the signal
In short: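 ELISA read-out of P-selectin on human umbilical vein endothelium after 24 h of dosing. Values derive from bidirectional fitting relative to DMSO. Parallel SRB protein staining flagged overt cytotoxicity.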

[7] = BSK_4H_SRB: Viability Assessment in the BioMAP Diversity Plus: 4H Assay (AID 2283027); conditions: primary human endothelial cells (HUVEC);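 also: cells exposed to compound for 24 h before staining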;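 as to AC50: curves fitted both ways versus DMSO so AC50 may be loss or gain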
In short: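 Human umbilical vein endothelial cells were dosed with chemical and, after 24 h, fixed with 10% TCA, stained with 0.1% sulforhodamine B, and read at 560 nm to give total protein as a cytotoxicity measure. Bidirectional fitting relative to DMSO control.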

[8] = BSK_BE3C_SRB: Viability Assessment in the BioMAP Diversity Plus: BE3C Assay (AID 2283028); conditions: primary human bronchial epithelial cells;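 as to AC50: fitted both ways so AC50 may mark signal gain or loss versus DMSO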
In short: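 Primary human bronchial epithelium; chemical dosing, 24 h; 10% TCA fix, 0.1% SRB stain, A560; bidirectional fit vs DMSO baseline.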

[9] = read-out: Thrombomodulin, THBD (gene 7056); test: BSK_3C_Thrombomodulin: BioMAP Diversity Plus: 3C Assay for Thrombomodulin Biomarker Activity (AID 2283029); conditions: primary human endothelial cells (HUVEC); actives raise or lower the signal
In short: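 Read-out is ELISA of thrombomodulin on human umbilical vein endothelium 24 h after chemical dosing. Gain or loss of signal is scored relative to DMSO. Overt cytotoxicity is checked in parallel cultures by sulforhodamine B staining.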

[10] = read-out: Urokinase-type plasminogen activator receptor (uPAR), PLAUR (gene 5329); test: BSK_4H_uPAR: BioMAP Diversity Plus: 4H Assay for Urokinase-type plasminogen activator receptor (uPAR) Biomarker Activity (AID 2283030); conditions: primary human endothelial cells (HUVEC); actives raise or lower the signal
In short: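 HUVEC, 24 h post-dose; uPAR by ELISA; bidirectional fit vs DMSO baseline.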

[11] = read-out: Vascular endothelial growth factor receptor 2 (Homo sapiens) (UniProt P35968); test: BSK_4H_VEGFRII: BioMAP Diversity Plus: 4H Assay for Vascular endothelial growth factor receptor 2 (VEGFR2) Biomarker Activity (AID 2283031); conditions: primary human endothelial cells (HUVEC); actives raise or lower the signal;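 as to AC50: cell-surface VEGFR2 protein level quantified by ELISA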
In short: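 HUVEC (human primary), 4H system; 24 h post-dose; VEGFRII by ELISA; bidirectional curve fit vs DMSO baseline; gain or loss of signal scored.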

[12] = read-out: Human Leukocyte Antigen - DR isotype (HLADR), HLA-DRA (gene 3122); test: BSK_BE3C_HLADR: BioMAP Diversity Plus: BE3C Assay for Human Leukocyte Antigen - DR isotype (HLADR) Biomarker Activity (AID 2283032); conditions: primary human bronchial epithelial cells; actives raise or lower the signal
In short: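 ELISA read-out of HLA-DR on human lung bronchial epithelial primary cells, measured 24 h post-dosing. Both increases and decreases were scored relative to DMSO vehicle.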

[13] = read-out: Vascular cell adhesion molecule 1 (VCAM1), VCAM1 (gene 7412); test: BSK_4H_VCAM1: BioMAP Diversity Plus: 4H Assay for Vascular cell adhesion molecule 1 (VCAM1) Biomarker Activity (AID 2283033); conditions: primary human endothelial cells (HUVEC); actives raise or lower the signal
In short: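 ELISA read-out of VCAM-1 on human umbilical vein endothelium 24 hours after chemical dosing; gain or loss of signal was fitted relative to DMSO, with sulforhodamine B staining of parallel cultures flagging overt cytotoxicity.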

[14] = read-out: Interferon-gamma inducible Protein 10 (IP10), CXCL10 (gene 3627); test: BSK_BE3C_IP10: BioMAP Diversity Plus: BE3C Assay for Interferon-gamma inducible Protein 10 (IP10) Biomarker Activity (AID 2283034); conditions: primary human bronchial epithelial cells; actives raise or lower the signal
In short: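 Chemical is dosed onto human lung bronchial epithelial primary cells, cultures are incubated 24 h, and IP-10 is then quantified by ELISA. Gain or loss of signal is fitted in both directions relative to DMSO.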

[15] = read-out: Monokine induced gamma interferon (MIG), CXCL9 (gene 4283); test: BSK_BE3C_MIG: BioMAP Diversity Plus: BE3C Assay for Monokine induced gamma interferon (MIG) Biomarker Activity (AID 2283035); conditions: primary human bronchial epithelial cells; actives raise or lower the signal
In short: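 ELISA read-out of MIG in human lung bronchial epithelial primary cultures, 24 h post-dosing. Bidirectional curve fit vs DMSO baseline.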

[16] = read-out: urokinase plasminogen activator (uPA), PLAU (gene 5328); test: BSK_BE3C_uPA: BioMAP Diversity Plus: BE3C Assay for urokinase plasminogen activator (uPA) Biomarker Activity (AID 2283038); conditions: primary human bronchial epithelial cells; actives raise or lower the signal
In short: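 ELISA read-out of uPA in human lung primary bronchial epithelial cultures, 24 h post-dosing. Gain or loss of signal fitted bidirectionally relative to DMSO baseline; cytotoxicity checked in parallel cultures via SRB total protein stain.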

[17] = read-out: Interleukin-6 (IL6), IL6 (gene 3569); test: BSK_CASM3C_IL6: BioMAP Diversity Plus: CASM3C Assay for Interleukin-6 (IL6) Biomarker Activity for (AID 2283040); conditions: primary human coronary artery smooth muscle cells; actives raise or lower the signal
[18] = read-out: Transforming growth factor beta 1 (TGFb1), TGFB1 (gene 7040); test: BSK_BE3C_TGFb1: BioMAP Diversity Plus: BE3C Assay for Transforming growth factor beta 1 (TGFb1) Biomarker Activity (AID 2283036); conditions: primary human bronchial epithelial cells; actives raise or lower the signal
In short: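 Primary human lung bronchial epithelial cells; compound exposure 24 h; TGF-b1 by ELISA; bidirectional fit, DMSO baseline. Parallel SRB total-protein staining for cytotoxicity.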

[19] = read-out: Plasminogen activator inhibitor-1 (PAI1), SERPINE1 (gene 5054); test: BSK_BE3C_PAI1: BioMAP Diversity Plus: BE3C Assay for Plasminogen activator inhibitor-1 (PAI1) Biomarker Activity (AID 2283037); conditions: primary human bronchial epithelial cells; actives raise or lower the signal
In short: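 Primary human lung bronchial epithelial cells; chemical dosing; 24 h; PAI-1 measured by ELISA; bidirectional fit referenced to DMSO as negative control.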

[20] = read-out: Urokinase-type plasminogen activator receptor (uPAR), PLAUR (gene 5329); test: BSK_BE3C_uPAR: BioMAP Diversity Plus: BE3C Assay for Urokinase-type plasminogen activator receptor (uPAR) Biomarker Activity (AID 2283039); conditions: primary human bronchial epithelial cells; actives raise or lower the signal;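 also: uPAR protein level measured by ELISA on the cells; cells exposed to compound for one day before measurement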
In short: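 Human bronchial epithelial primary cells; chemical exposure 24 h; uPAR by ELISA; bidirectional fit vs DMSO control.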

Measured: AC50

human Vitamin D Receptor (VDR), VDR (gene 7421), sequence (P11473 whole entry, looked up, the tested form may be a part): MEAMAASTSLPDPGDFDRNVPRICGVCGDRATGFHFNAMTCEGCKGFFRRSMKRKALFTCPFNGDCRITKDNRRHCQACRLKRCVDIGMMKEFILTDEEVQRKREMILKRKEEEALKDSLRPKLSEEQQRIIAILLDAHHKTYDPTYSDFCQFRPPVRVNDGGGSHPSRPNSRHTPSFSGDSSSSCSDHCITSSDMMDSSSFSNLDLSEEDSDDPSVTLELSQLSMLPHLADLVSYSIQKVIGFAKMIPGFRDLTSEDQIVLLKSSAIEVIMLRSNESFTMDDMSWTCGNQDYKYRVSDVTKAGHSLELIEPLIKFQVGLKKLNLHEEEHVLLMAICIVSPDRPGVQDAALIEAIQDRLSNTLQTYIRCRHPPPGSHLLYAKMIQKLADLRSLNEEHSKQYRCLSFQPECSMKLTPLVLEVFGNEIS

OCC(O)CC(F)(F)C(F)(F)C(F)(F)C(F)(F)F (stereo not drawn)
not listed: [18] | [19] | [20]
inactive: all other assays above

O=C=NCc1cccc(CN=C=O)c1
not listed: [3] | [20]
inactive: all other assays above

NC(O)(C(F)(F)F)C(F)(F)F
not listed: [18] | [19]
inactive: all other assays above

O=C(O)C(F)(F)C(F)(F)C(F)(F)C(=O)O
not listed: [18] | [19]
inactive: all other assays above

O=C1c2c(O)ccc(Nc3ccc(CCO)cc3)c2C(=O)c2c([N+](=O)[O-])ccc(O)c21
active: [2] 34.2 µM | [5] 2.47 µM | [6] 20 µM | [7] 31.3 µM | [9] 10.7 µM | [10] 31.1 µM | [11] 34.8 µM | [12] 3.43 µM | [13] 26.6 µM | [14] 20 µM | [15] 20 µM
inactive: [1] | [4] | [8] | [18] | [16] | [20] | [17]

F[Si-2](F)(F)(F)(F)F
inactive: [3]

CN1CN(C)CN(C)C1
inactive: [3]

CCCCCCCCCCCCC[N+](C)(C)Cc1ccccc1
inactive: [3]

N#Cc1ccccc1O
inactive: [3]

CCC(Cc1c(I)cc(I)c(N)c1I)C(=O)O (stereo not drawn)
inactive: [3]

Cc1cc(C)c(O)c(C(C)(C)C)c1
inactive: [2] | [11]
active: [1] 20 µM | [4] 30.1 µM | [5] 29 µM | [6] 20 µM | [7] 29.5 µM | [8] 32 µM | [9] 33.9 µM | [10] 37.7 µM | [12] 29.5 µM | [13] 30.4 µM | [14] 31 µM | [15] 36 µM | [18] 29.8 µM | [16] 28.7 µM | [17] 29.6 µM

CCCCOC(=O)C(C)O (stereo not drawn)
inactive: [3]

CC(O)C#CC(C)O (stereo not drawn)
inactive: [3]
